Tests used:
Assay type in all cases: functional
[1] = molecular target: Solute carrier family 2, facilitated glucose transporter member 1 (Homo sapiens) (UniProt P11166); assay: ST_JUDE_LEISH: Cytotoxicity at 2uM final concentration against transgenic Leishmania Mexicana promastigotes LmGLUT1 that are glucose transport deficient and complemented with the human glucose transporter GLUT1. Activity is measured by DNA content using SYBR green in vitro
[2] = molecular target: Hexose transporter 1 (Plasmodium falciparum) (UniProt O97467); assay: ST_JUDE_LEISH: Cytotoxicity at 2uM final concentration against transgenic Leishmania Mexicana promastigotes LmPfHT that are glucose transport deficient and complemented with the Plasmodium falciparum hexose transporter. Activity is measured by DNA content using SYBR green in vitro
[3] = molecular target: Glucose transporter (Leishmania mexicana) (UniProt O61059); assay: ST_JUDE_LEISH: Cytotoxicity at 2uM final concentration against transgenic Leishmania Mexicana promastigotes LmGT2 that are glucose transport deficient and complemented with the L. Mexicana glucose transporter 2. Activity is measured by DNA content using SYBR green in vitro

Sequence of Solute carrier family 2, facilitated glucose transporter member 1 (Homo sapiens) (P11166 whole entry): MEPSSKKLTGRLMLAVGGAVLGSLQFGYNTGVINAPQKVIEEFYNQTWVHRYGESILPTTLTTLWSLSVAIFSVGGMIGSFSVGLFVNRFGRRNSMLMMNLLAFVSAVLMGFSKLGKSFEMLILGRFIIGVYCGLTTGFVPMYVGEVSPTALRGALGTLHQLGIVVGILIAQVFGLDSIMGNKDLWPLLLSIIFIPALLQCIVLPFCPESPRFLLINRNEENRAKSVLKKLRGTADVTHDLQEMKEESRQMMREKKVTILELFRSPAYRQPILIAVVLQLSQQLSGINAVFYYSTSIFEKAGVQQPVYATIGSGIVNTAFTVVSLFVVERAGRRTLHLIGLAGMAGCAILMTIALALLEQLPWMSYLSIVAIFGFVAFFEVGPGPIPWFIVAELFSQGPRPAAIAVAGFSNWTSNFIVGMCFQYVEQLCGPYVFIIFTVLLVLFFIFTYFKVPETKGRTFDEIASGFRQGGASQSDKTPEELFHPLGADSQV

| SMILES | inhibition [1] | inhibition [2] | inhibition [3] |
| --- | --- | --- | --- |
| Nc1c2ccccc2nc2cc(C(F)(F)F)ccc12 | 2.83% | 5.91% | 1.3% |
| O=C1COc2ccccc2N1C/C=C(\CN1CCC(c2ccccc2)CC1)c1cc(Cl)cc(Cl)c1 | 1.77% | 1.99% | 1.69% |
| CN(C)Cc1ccc(-c2ccc(NC(=O)c3ccc4c(=O)n(Cc5ccccc5)cnc4c3)cc2)cc1 | 95.2% | 94% | 63.3% |
| COc1cccc2cc(C(=O)N[C@@H](CC(C)C)C(=O)NC(/C=N/NC(=O)c3ccccc3)CCc3ccccc3)oc12 (stereo partly drawn) | -0.59% | 2.83% | 0.75% |
| COc1ccccc1N1CCN(CCCCNC(=O)c2ccc(NC(=O)c3cc4ccccc4o3)cc2)CC1 | 1.4% | 1.36% | 0.06% |
| COc1cccc2c(O)c(CNC3CCCCC3)ccc12 | -0.95% | -0.26% | 1.11% |
| CCCC(C)Nc1nc(C)cc(N[C@@H](Cc2ccccc2)C(=O)Nc2ccccc2)n1 (stereo partly drawn) | 2.98% | 3.18% | 0.41% |
| CC1(C)NC(N)=NC(=N)N1OCCCO | -0.7% | -0.74% | -1.67% |
| O=C(O)c1ccc(-c2c[nH]c3ncc(-c4ccc(Cl)cc4)cc23)cc1 | 0.12% | -0.34% | -0.05% |
| C=CCc1cc(Cc2cnc(N)nc2N)c2ccc(C)nc2c1O | 2.17% | 1.88% | 0.24% |
| Cc1cc(Nc2nc(Nc3cccc(Cl)c3)nc3ccccc23)n[nH]1 | 10.5% | 17.2% | 9.22% |
| CC(=O)Nc1[nH]c(-c2ccccc2)nc1C(N)=O | -1.96% | -0.89% | -1.65% |
| O=C(c1ccccc1)N1COCC(CCN2CCC(N3CCCC3)CC2)(c2ccc(Cl)c(Cl)c2)C1 (stereo not drawn) | 2.71% | -0.49% | 2.59% |
| O=C(CCc1c[nH]cn1)Nc1cccc(-c2ccc(-c3nc4ccccc4[nH]3)s2)c1 | 2.18% | 4.04% | 1.88% |
| CC(C)(C)OC(=O)NCC(=O)N(Cc1ccccc1)Cc1ccccc1 | 4.96% | 4.38% | 3.73% |
| CCN(CC)CCN(CCCc1ccc(-c2ccc(C(F)(F)F)cc2)cc1)C(=O)Cn1c(CCc2cccc(F)c2F)nc(=O)c2ccccc21 | 2.87% | 2.91% | 2.33% |
| COc1cc(C(C)C)nc2ccc(NC(=O)c3ccc(C(=O)Nc4ccc5nc(C(C)C)cc(OC)c5c4)cc3)cc12 | 6.44% | 5.94% | 3.76% |
| CN(C)c1cc(NC(=O)Nc2ccccc2)c2ccccc2n1 | 2.21% | 5.06% | 2.82% |
| O=C(NC1CCN(Cc2ccccc2)CC1)c1cccc(-c2nc3ccc(Cl)cc3[nH]2)c1 | 1.15% | 2.61% | 2.94% |
| O=C(N1CCN(c2ccc(C(F)(F)F)cc2[N+](=O)[O-])CC1)C(Cl)(Cl)Cl | 3.26% | 3.64% | 1.86% |
| O=C(/C=C/c1ccc(Cl)c(Cl)c1)N1CCC(CN2CCC(c3c[nH]c4ccncc34)CC2)CC1 | 4.66% | 5.47% | 5.44% |
| O=C(Nc1ccc(-c2cccc(-c3nc4ccccc4[nH]3)c2)cc1)NC1CC1c1ccccc1 (stereo not drawn) | 1.87% | 1.77% | -0.17% |
| CC(=O)Nc1cccc(C(=O)Nc2ccc(-c3ccc(-c4nc5cccc(C)c5[nH]4)s3)cc2)c1 | -0.38% | 1.16% | 0.04% |
| COc1ccc(-c2ccc(NC(=O)c3cccc(Cl)c3)cc2)cc1CN1CCCC1 | 11.7% | 2.9% | 4.28% |

| SMILES | inhibition [1] | inhibition [2] | inhibition [3] |
| --- | --- | --- | --- |
| Cc1ccc(S(=O)(=O)N2CCCN(C(=O)c3cc(-c4ccccc4)[nH]n3)CC2)cc1 | -1.48% | 0.45% | 0.04% |
| Cc1ccc2nc(-c3ccc(C(=O)NCc4ccc(Cl)c(Cl)c4)cc3)[nH]c2c1C | 2.57% | 0.03% | 0.59% |
| CN(C)c1cccc2c1nc(-c1ccco1)n2CC1CCCN1 (stereo not drawn) | -1.97% | -3.51% | -0.52% |
| CCc1ccc(NC(=O)c2ccc(CN3CCCN(Cc4cccc(O)c4)CC3)cc2)cc1 | -0.63% | -1.78% | 2.57% |
| COc1ccc(CN(C)Cc2ccc(NC(=O)c3cccc4c(=O)c5cccc(C)c5[nH]c34)cc2)cc1OC | 4.59% | 11.6% | 0.44% |
| O=C(Nc1cc(Cl)ccc1Cl)N[C@H]1CCN(CCCCCNC(=O)C2CC2c2ccc(Cl)c(Cl)c2)C1 (stereo partly drawn) | 1.43% | 1.2% | 4.46% |
| COc1cc(-c2nc(-c3ccccc3)c(-c3ccccc3)[nH]2)cc(OC)c1O | -0.19% | -0.87% | -1.53% |
| Cc1cc(CN2CCCC(OC(c3ccc(F)cc3)c3ccc(F)cc3)C2)ccc1O (stereo not drawn) | 9.25% | 4.88% | 0.78% |
| c1ccc2c3c([nH]c2c1)C(c1ccc2c(c1)CCO2)N(c1ncnc(N2CCN(CCCN4CCOCC4)CC2)n1)CC3 (stereo not drawn) | 8.79% | 3.13% | 1.89% |
| Cc1nc(-c2cccc(C(F)(F)F)c2)n2nc(Nc3ccc(OCCN4CCCC4)cc3)ncc12 | 76% | 53.7% | 9.22% |
| C[C@H](NC(=O)c1c(CN2CCN(C(=O)C(C)(C)C)CC2)c(-c2cccs2)nc2ccccc12)C1CCCCC1 | 6.07% | 5.13% | 2.24% |
| COc1cccc(C=CC(=O)N(CCN)Cc2ccccc2)c1 | 6.9% | 8.75% | 7.33% |
| O=C(NNC(=O)c1ccc(CCN2CCC(c3nc(COCC(F)(F)F)c(-c4ccc(F)cc4)o3)CC2)cc1)Nc1ccc(Oc2ccccc2)cc1 | -0.99% | -0.56% | -0.09% |
| CC(C)(C)N1CCC(N(Cc2ccc(-c3ccc(C(F)(F)F)cc3)cc2)C(=O)Cn2c(CCc3cccc(F)c3F)cc(=O)c3ccccc32)CC1 | 1.29% | 0.14% | 1.02% |
| Cc1ccc(C2(CN3CCC(NC(=O)c4cc[nH]n4)CC3)CCCCC2)cc1 | 0.21% | -1.4% | -0.05% |
| NC1CCN(Cc2ccc(-c3cccc(-c4nc5cc(F)ccc5[nH]4)c3)cc2)C1 (stereo not drawn) | 16.9% | 14.7% | 12.8% |
| COc1cc2nc(NCC3CCCCC3)nc(NCc3ccccc3)c2cc1OC | 3.26% | 4.81% | 0.32% |
| Cc1ccc(Nc2nc(C)cc(NC3CCN(C)CC3)n2)cc1 | 1.14% | 3.12% | 5.43% |
| COc1cccc(C(=O)Nc2nonc2-c2ccc(OC)c(OC)c2)c1 | 2.16% | 2.49% | 1.34% |
| O=C(c1ccco1)N1CCN(c2nc(-c3ccc(Cl)cc3)nc3ccccc23)CC1 | 6.35% | 1.81% | 4.42% |
| COc1cccc(NC(=O)[C@H](C(C)C)n2c(=O)[nH]c3ccccc3c2=O)c1 | 1.34% | 0.97% | 5.04% |
| Cc1ccc(N2C(=O)C3C(C2=O)C2(c4ccccc4)C(=O)C3(c3ccccc3)C(c3ccccc3)=C2c2ccccc2)cc1 (stereo not drawn) | 0.73% | 0.67% | -1.83% |
| N#CCCN1CCN(Cc2cccc(-c3ccc(-c4nc5ccccc5[nH]4)cc3)c2)CC1 | 2.32% | 3.22% | 0.84% |
| Cc1ccc2c(c1)C1(CC(=O)N(CCc3scnc3C)C1=O)C(=O)N2Cc1ccccc1 (stereo not drawn) | 2.62% | 3.66% | 3.42% |

| SMILES | inhibition [1] | inhibition [2] | inhibition [3] |
| --- | --- | --- | --- |
| CN1CCCN(c2ccnc3cc4c(cc23)N(C(=O)c2ccccc2Cl)CC4)CC1 | -0.76% | 0.96% | -0.18% |
| COc1ccc(C(=O)NCc2ccc(N)nc2C)cc1Nc1ncc(-c2cccc(N(C)C)c2)cn1 | 0.19% | -1.36% | 1.76% |
| COc1ccc(C2CC(c3ccccc3)=NN2C(=O)c2ccc(Br)o2)cc1 (stereo not drawn) | -0.17% | 0.43% | 0.09% |
| Cc1ccc(C(=O)NC2CCN(CCNC(=O)Nc3cc(C)nc4ccccc34)CC2)cc1 | -1.56% | 0.53% | -1.45% |
| O=C(NCCCCCN1CCC(c2c[nH]c3ccccc23)CC1)Nc1ccc(Cl)cc1Cl | 2.57% | 2.01% | 2.92% |
| CCCN1CCN(CC(O)CNC(=O)Nc2ccc(Br)cc2)CC1 (stereo not drawn) | 3.68% | 4.03% | 3.09% |
| C=CCc1ccc(C[C@H](NC(=O)OC(C)(C)C)C(=O)OC)cc1 | 22.2% | 40.4% | 34.5% |
| C#Cc1cccc(NC(=O)[C@H](CC2CCCCC2)Nc2ccc(C#N)c3ccccc23)c1 | 2.22% | 2.53% | 1.87% |
| C=C(NC(=O)c1cc(C)cc(C)c1)C(=O)OC | 0.48% | -0.44% | 0.67% |
| O=C(c1ccc(O)c(-c2cc(Cl)cc(Cl)c2)c1)N(CCO)CCO | 2.23% | 1.98% | 3.14% |
| CC(=O)Nc1ccc(CN2CCC(CNC(=O)c3cc(-c4cccc(Cl)c4)cs3)C2)cc1 (stereo not drawn) | -1.53% | 0.33% | 3.3% |
| O=[N+]([O-])c1ccc(Nc2nc(N/N=C/c3cc(Cl)cc(Cl)c3O)nc(Nc3ccccc3)n2)cc1 | 2.04% | 2.61% | 2.65% |
| CCOc1cc(C)ccc1C1CCN(CCCCNC(=O)c2ccc(-c3ccc(Cl)cn3)cc2)CC1 | 1.1% | -0.06% | -0.83% |
| CC(C)(C)OC(=O)/C=C(\C(=O)OCc1ccc([N+](=O)[O-])cc1)c1csc(NC(c2ccccc2)(c2ccccc2)c2ccccc2)n1 | 4.04% | 4.55% | 3.64% |
| CN(C)CCN1CCN(Cc2ccc(-c3cccc(-c4nc5ccccc5[nH]4)c3)cc2)CC1 | -2.11% | -0.12% | -0.98% |
| CN(CCc1ccccn1)c1cccc2c1nc(-c1cccnc1)n2CCNCc1ccccc1 | 14.8% | 13.4% | 11.3% |
| O=C(Nc1cccc(N2CCC(NCc3cnn(-c4cccc(F)c4)c3)CC2)c1)c1ccncc1 | -0.97% | 0.64% | -0.33% |
| CCOC(=O)c1cnc2c(OC)cc(OC)c(Cl)c2c1Nc1cccc(C)c1C | 0.67% | -0.69% | -6.14% |
| O=C(Nc1cccc(-c2cccc(-c3nc4ccccc4[nH]3)c2)c1)c1csnn1 | 5.15% | 5.92% | 1.92% |
| CN(C)CCn1c(=N)n(CC(O)c2ccc(Cl)c(Cl)c2)c2ccccc21 (stereo not drawn) | 6.31% | 4.53% | 5.49% |
| O=C(CC1CCCC1)N(Cc1ccc(-c2ccc(CNC3Cc4ccccc4C3)cc2)cc1)CC1CCCCN1 (stereo not drawn) | 38.3% | 4.62% | 2.06% |
| CCN(CC)c1ccc(C=CC(=O)NCCN2CCC(N(C)C3CCCCC3C)CC2)cc1 (stereo not drawn) | -2.14% | -0.93% | -0.02% |
| Cc1nc(-c2cccc3c(NC(=O)Nc4ccc5nccc(N6CCN(C)CC6)c5c4)cccc23)no1 | 4.28% | 4.25% | 6.65% |
